Of roughly 7,900 targets only a part is listed; those with a hit were picked by preference. About 0.6% of all pairs of compound and target were hits.
Key:
Test in all cases: log2 fold change, soluble protein after heating vs DMSO (PISA); higher = thermal stabilisation; K562 cells, 10 uM, 30 min; active = over 0.2 and 3.5 SD of the protein, either way, in both replicates (recomputed)
[1] = compound: CS(=O)(=O)c1ccc(-c2cnc(N)c(C(=O)Nc3ccccc3)n2)cc1
Method in brief: (§1)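 K562 cells at 2×10^6 cells/mL were treated for 30 min with 10 μM compound, and aliquots were heated for 3 min over 48°C-58°C before pooling. Extraction used PBS with 0.5% NP-40 at 4°C, and soluble protein was the supernatant after 21,000xg for 90 min, measured by TMTpro 16plex LC-MS/MS with channel sums equalised. Thermal stability values, relative to control samples and from duplicates, are log2 fold changes.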

crizotinib = compound: C[C@@H](Oc1cc(-c2cnn(C3CCNCC3)c2)cnc1N)c1c(Cl)ccc(F)c1Cl [crizotinib]
Method in brief: as §1

[2] = compound: C[C@@H]1COCCN1C2=NC(=NC(=C2)C3(CC3)S(=O)(=O)C)C4=C5C=CNC5=CC=C4
Method in brief: as §1

[3] = compound: C[C@H](C1=CC=C(C=C1)C(=O)NC2=C3C=CNC3=NC=C2)N
Method in brief: as §1

duvelisib = compound: C[C@H](Nc1ncnc2nc[nH]c12)c1cc2cccc(Cl)c2c(=O)n1-c1ccccc1 [duvelisib]
Method in brief: as §1

gandotinib = compound: Cc1cc(Nc2cc(CN3CCOCC3)c3nc(C)c(Cc4ccc(Cl)cc4F)n3n2)n[nH]1 [gandotinib]
Method in brief: as §1

tozasertib = compound: Cc1cc(Nc2cc(N3CCN(C)CC3)nc(Sc3ccc(NC(=O)C4CC4)cc3)n2)n[nH]1 [tozasertib]
Method in brief: as §1

[4] = compound: Cc1cc(SCc2sc(-c3ccc(C(F)(F)F)cc3)nc2C)ccc1OCC(=O)O
Method in brief: as §1

doramapimod = compound: Cc1ccc(-n2nc(C(C)(C)C)cc2NC(=O)Nc2ccc(OCCN3CCOCC3)c3ccccc23)cc1 [doramapimod]
Method in brief: as §1

ispinesib = compound: Cc1ccc(C(=O)N(CCCN)[C@@H](c2nc3cc(Cl)ccc3c(=O)n2Cc2ccccc2)C(C)C)cc1 [ispinesib]
Method in brief: as §1

bafetinib = compound: Cc1ccc(NC(=O)c2ccc(CN3CC[C@H](N(C)C)C3)c(C(F)(F)F)c2)cc1Nc1nccc(-c2cncnc2)n1 [bafetinib]
Method in brief: as §1

[5] = compound: Cc1cccc(CC(=O)N2CCc3c2ccc(-c2cn(C)c4ncnc(N)c24)c3F)n1
Method in brief: as §1

nilotinib = compound: Cc1cn(-c2cc(NC(=O)c3ccc(C)c(Nc4nccc(-c5cccnc5)n4)c3)cc(C(F)(F)F)c2)cn1 [nilotinib]
Method in brief: as §1

[6] = compound: Cc1nc(Nc2n[nH]c3c2CN(C(=O)N[C@H](CN(C)C)c2ccccc2)C3(C)C)c2sccc2n1
Method in brief: as §1

dasatinib = compound: Cc1nc(Nc2ncc(C(=O)Nc3c(C)cccc3Cl)s2)cc(N2CCN(CCO)CC2)n1 [dasatinib]
Method in brief: as §1

[7] = compound: Cc1ncc(-c2ccnc(Nc3ccc(S(C)(=O)=O)cc3)n2)n1C(C)C
Method in brief: as §1

[8] = compound: Cn1cc(-c2ccc3c(c2)CCN3C(=O)Cc2cccc(C(F)(F)F)c2)c2c(N)ncnc21
Method in brief: as §1

[9] = compound: Cn1cc(-c2ccc3nnc(C(F)(F)c4ccc5ncccc5c4)n3n2)cn1
Method in brief: as §1

tipifarnib = compound: Cn1cncc1[C@@](N)(c1ccc(Cl)cc1)c1ccc2c(c1)c(-c1cccc(Cl)c1)cc(=O)n2C [tipifarnib]
Method in brief: as §1

mubritinib = compound: FC(F)(F)c1ccc(/C=C/c2nc(COc3ccc(CCCCn4ccnn4)cc3)co2)cc1 [mubritinib]
Method in brief: as §1

Measured: log2 fold change

MCUR1 (UniProt Q96AQ8)
UniProt Q96AQ8, sequence (Q96AQ8 whole entry, looked up): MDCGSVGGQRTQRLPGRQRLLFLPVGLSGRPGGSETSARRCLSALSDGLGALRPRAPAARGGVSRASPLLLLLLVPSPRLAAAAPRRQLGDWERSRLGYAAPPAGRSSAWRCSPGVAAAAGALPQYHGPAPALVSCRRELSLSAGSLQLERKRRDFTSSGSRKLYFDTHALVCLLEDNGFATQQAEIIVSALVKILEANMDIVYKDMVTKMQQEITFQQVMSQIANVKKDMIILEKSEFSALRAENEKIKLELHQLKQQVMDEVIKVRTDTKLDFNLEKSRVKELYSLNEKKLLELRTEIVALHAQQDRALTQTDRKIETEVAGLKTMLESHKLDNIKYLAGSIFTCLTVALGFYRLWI
inactive: [1] 0.041 | crizotinib 0.082 | [2] 0.1 | [3] 0.044 | duvelisib 0.06 | gandotinib -0.021 | tozasertib 0.043 | [4] -0.017 | doramapimod -0.002 | ispinesib 0.255 | bafetinib 0 | [5] 0 | nilotinib 0.015 | [6] 0.015 | dasatinib -0.037 | [7] -0.004 | [8] 0.031 | [9] -0.091 | tipifarnib -0.028 | mubritinib 0.044

LRBA, A0A494BZW2
inactive: [1] 0.013 | crizotinib -0.053 | [2] 0.114 | [3] 0.104 | duvelisib -0.057 | gandotinib 0.041 | tozasertib -0.055 | [4] -0.004 | doramapimod 0.036 | ispinesib -0.182 | bafetinib -0.041 | [5] 0.044 | nilotinib 0.019 | [6] -0.016 | dasatinib -0.144 | [7] 0.053 | [8] -0.076 | [9] 0.123 | tipifarnib -0.26 | mubritinib -0.03

KDM5D isoform 3 (UniProt Q9BY66)
UniProt Q9BY66, sequence (Q9BY66 whole entry, looked up): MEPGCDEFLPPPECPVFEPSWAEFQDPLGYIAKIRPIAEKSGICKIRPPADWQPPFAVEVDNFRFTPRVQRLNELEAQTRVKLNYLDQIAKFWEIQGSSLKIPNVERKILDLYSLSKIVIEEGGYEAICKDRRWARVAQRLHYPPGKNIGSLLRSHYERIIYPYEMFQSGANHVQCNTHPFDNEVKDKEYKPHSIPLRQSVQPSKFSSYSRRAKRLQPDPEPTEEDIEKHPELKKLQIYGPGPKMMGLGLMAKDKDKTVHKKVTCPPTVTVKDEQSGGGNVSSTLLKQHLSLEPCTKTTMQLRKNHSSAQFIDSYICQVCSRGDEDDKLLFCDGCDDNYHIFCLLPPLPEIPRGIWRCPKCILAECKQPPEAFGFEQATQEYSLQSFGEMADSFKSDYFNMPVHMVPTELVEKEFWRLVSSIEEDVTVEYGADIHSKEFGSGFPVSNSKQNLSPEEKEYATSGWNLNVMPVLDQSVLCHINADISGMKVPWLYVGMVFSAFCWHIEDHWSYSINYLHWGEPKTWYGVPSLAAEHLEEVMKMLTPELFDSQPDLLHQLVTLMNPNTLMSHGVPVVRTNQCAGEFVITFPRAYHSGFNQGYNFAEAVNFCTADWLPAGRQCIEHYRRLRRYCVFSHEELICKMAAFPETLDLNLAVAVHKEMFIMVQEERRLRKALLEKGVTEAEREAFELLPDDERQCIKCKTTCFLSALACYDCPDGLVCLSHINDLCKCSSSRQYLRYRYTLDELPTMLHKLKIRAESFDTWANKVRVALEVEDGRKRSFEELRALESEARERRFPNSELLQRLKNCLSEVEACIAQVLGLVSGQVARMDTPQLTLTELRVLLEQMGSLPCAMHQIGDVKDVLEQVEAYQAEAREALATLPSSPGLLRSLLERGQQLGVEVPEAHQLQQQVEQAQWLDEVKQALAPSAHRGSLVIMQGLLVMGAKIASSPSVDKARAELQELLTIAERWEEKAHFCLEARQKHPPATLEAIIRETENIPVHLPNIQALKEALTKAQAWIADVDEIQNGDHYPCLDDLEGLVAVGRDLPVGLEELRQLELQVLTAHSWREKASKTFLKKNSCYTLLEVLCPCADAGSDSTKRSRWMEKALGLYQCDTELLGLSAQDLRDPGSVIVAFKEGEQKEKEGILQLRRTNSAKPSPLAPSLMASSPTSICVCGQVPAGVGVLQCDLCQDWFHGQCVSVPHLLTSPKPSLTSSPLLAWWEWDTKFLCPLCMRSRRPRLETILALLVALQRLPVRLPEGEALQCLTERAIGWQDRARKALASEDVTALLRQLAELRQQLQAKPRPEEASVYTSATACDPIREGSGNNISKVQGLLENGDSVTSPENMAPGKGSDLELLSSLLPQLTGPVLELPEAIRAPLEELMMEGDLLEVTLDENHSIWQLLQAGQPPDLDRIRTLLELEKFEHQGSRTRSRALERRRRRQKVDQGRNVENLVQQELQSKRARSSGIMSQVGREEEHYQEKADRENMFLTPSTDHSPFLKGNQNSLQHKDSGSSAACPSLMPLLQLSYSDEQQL
inactive: [1] -0.004 | crizotinib 0.038 | [2] -0.005 | [3] -0.054 | duvelisib 0.057 | gandotinib -0.051 | tozasertib 0.212 | [4] 0.125 | doramapimod 0.108 | ispinesib 0 | bafetinib 0.208 | [5] -0.049 | nilotinib 0.089 | [6] -0.054 | dasatinib -0.289 | [7] -0.047 | [8] -0.026 | [9] 0.058 | tipifarnib -0.044 | mubritinib 0.203

MAP1LC3B2 (UniProt A6NCE7)
inactive: [1] 0.035 | crizotinib -0.047 | [2] 0.054 | [3] -0.144 | duvelisib 0.061 | gandotinib -0.012 | tozasertib 0.114 | [4] 0.011 | doramapimod 0.003 | ispinesib 0.02 | bafetinib -0.044 | [5] -0.029 | nilotinib -0.006 | [6] -0.023 | dasatinib -0.024 | [7] 0.072 | [8] 0.019 | [9] -0.011 | tipifarnib 0.007 | mubritinib 0.018

LUC7L3 (UniProt O95232)
active: [3] -0.219 | [6] -2.05
inactive: [1] -0.001 | crizotinib -0.045 | [2] -0.022 | duvelisib -0.001 | gandotinib 0.065 | tozasertib 0.011 | [4] 0.02 | doramapimod 0 | ispinesib 0.099 | bafetinib 0.001 | [5] -0.001 | nilotinib 0.091 | dasatinib -0.037 | [7] 0.052 | [8] 0.007 | [9] -0.019 | tipifarnib 0.036 | mubritinib 0.02

JAK3 (UniProt P52333)
UniProt P52333, sequence (P52333 whole entry, looked up): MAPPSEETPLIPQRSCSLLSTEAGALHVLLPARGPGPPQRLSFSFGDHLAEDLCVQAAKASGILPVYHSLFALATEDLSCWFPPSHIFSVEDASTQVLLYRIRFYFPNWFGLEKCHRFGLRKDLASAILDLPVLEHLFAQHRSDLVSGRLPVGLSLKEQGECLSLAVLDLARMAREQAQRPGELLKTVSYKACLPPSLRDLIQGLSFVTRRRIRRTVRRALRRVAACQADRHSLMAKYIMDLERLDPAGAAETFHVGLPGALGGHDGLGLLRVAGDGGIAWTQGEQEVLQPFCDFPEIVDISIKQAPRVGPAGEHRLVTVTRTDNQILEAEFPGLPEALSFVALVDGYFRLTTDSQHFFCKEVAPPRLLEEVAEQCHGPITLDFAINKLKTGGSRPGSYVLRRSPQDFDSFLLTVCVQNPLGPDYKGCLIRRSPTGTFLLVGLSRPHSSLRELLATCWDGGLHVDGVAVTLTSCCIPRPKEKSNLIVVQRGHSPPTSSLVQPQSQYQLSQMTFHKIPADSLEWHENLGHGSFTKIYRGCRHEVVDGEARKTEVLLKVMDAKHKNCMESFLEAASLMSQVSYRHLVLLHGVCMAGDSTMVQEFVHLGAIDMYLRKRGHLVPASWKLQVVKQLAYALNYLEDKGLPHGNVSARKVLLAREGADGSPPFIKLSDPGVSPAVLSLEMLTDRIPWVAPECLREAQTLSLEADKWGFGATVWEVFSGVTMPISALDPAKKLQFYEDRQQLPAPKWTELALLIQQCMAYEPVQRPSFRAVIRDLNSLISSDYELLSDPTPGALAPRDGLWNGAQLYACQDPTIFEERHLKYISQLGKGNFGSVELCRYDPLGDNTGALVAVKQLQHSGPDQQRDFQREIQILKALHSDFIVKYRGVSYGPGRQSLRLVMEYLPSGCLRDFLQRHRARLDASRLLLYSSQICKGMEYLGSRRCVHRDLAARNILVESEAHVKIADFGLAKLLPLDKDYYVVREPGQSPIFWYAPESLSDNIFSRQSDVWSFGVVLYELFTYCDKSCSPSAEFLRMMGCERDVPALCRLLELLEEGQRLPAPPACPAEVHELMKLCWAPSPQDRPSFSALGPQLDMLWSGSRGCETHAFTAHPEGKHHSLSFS
inactive: [1] 0.001 | crizotinib 0.048 | [2] 0.142 | [3] -0.062 | duvelisib 0.133 | gandotinib -0.132 | tozasertib 0.032 | [4] 0.135 | doramapimod -0.071 | ispinesib 0.087 | bafetinib -0.013 | [5] -0.056 | nilotinib -0.01 | [6] 0.082 | dasatinib -0.028 | [7] -0.02 | [8] -0.019 | [9] 0.044 | tipifarnib 0.052 | mubritinib -0.061

LARP1 (UniProt Q6PKG0)
inactive: [1] -0.04 | crizotinib -0.097 | [2] -0.172 | [3] 0.134 | duvelisib -0.121 | gandotinib 0.026 | tozasertib -0.001 | [4] 0.01 | doramapimod 0.06 | ispinesib -0.166 | bafetinib 0.049 | [5] 0.024 | nilotinib -0.063 | [6] -0.014 | dasatinib 0.014 | [7] -0.028 | [8] -0.067 | [9] -0.043 | tipifarnib 0.047 | mubritinib -0.011

KIF11 (UniProt P52732)
UniProt P52732, sequence (P52732 whole entry, looked up): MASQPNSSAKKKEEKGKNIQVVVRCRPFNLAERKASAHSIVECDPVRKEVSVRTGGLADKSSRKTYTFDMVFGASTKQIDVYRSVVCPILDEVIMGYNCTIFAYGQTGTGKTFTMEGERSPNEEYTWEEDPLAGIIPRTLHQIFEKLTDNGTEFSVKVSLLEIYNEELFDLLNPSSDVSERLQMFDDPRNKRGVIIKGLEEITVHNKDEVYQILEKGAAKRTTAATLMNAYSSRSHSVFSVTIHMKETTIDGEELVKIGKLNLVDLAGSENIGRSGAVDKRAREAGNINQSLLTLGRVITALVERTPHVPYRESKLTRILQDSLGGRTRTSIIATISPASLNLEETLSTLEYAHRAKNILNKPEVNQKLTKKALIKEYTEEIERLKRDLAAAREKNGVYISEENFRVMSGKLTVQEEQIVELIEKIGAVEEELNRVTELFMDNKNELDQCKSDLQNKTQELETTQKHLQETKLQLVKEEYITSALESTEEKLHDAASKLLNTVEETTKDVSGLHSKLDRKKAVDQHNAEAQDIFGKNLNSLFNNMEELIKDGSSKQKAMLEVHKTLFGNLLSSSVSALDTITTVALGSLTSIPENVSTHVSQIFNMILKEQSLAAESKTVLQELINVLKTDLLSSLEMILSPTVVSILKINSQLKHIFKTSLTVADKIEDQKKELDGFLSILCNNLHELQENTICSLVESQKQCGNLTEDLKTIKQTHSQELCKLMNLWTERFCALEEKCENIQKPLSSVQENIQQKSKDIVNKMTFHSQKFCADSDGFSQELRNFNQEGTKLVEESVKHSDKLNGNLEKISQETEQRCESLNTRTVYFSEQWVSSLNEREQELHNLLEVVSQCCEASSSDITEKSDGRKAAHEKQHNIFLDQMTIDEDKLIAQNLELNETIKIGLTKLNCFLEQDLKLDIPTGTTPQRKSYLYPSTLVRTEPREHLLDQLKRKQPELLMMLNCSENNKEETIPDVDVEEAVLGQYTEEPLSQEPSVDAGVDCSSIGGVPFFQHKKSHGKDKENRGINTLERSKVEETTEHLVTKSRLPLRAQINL
active: ispinesib 0.761
inactive: [1] 0.034 | crizotinib -0.091 | [2] -0.029 | [3] 0.207 | duvelisib -0.007 | gandotinib -0.018 | tozasertib 0.12 | [4] 0.19 | doramapimod 0.13 | bafetinib 0.043 | [5] 0.044 | nilotinib -0.057 | [6] -0.031 | dasatinib -0.075 | [7] 0.088 | [8] -0.06 | [9] -0.002 | tipifarnib -0.078 | mubritinib -0.025

MICOS13 (UniProt Q5XKP0)
UniProt Q5XKP0, sequence (Q5XKP0 whole entry, looked up): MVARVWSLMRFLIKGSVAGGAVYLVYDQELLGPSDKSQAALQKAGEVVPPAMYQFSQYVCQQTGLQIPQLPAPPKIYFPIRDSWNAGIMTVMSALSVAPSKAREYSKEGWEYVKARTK
inactive: [1] 0.049 | crizotinib -0.164 | [2] 0.156 | [3] -0.08 | duvelisib 0.031 | gandotinib -0.216 | tozasertib -0.047 | [4] -0.055 | doramapimod -0.027 | bafetinib -0.114 | [5] 0.014 | nilotinib -0.054 | [6] 0.025 | dasatinib -0.085 | [7] 0.001 | [8] 0.046 | [9] 0.056 | tipifarnib -0.111 | mubritinib 0.117
active: ispinesib -0.257

KPNA1 (UniProt P52294)
inactive: [1] -0.021 | crizotinib -0.169 | [2] -0.029 | [3] 0.084 | duvelisib 0.047 | gandotinib 0.01 | tozasertib 0.075 | [4] -0.008 | doramapimod 0.062 | ispinesib -0.012 | bafetinib 0 | [5] -0.02 | nilotinib -0.103 | [6] -0.074 | dasatinib 0.003 | [7] 0.047 | [8] -0.089 | [9] -0.008 | tipifarnib -0.088 | mubritinib -0.06

MAP2K1 (UniProt Q02750)
UniProt Q02750, sequence (Q02750 whole entry, looked up): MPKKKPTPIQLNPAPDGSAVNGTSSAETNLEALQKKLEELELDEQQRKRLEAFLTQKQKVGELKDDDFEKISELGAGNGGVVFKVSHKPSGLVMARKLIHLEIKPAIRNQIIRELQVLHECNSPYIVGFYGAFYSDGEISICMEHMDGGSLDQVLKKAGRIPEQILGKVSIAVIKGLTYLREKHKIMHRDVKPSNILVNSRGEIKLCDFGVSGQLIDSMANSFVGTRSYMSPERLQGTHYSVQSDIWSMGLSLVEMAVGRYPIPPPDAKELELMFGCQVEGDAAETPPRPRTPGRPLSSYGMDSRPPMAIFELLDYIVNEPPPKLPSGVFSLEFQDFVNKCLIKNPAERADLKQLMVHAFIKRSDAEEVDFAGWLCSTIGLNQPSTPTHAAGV
inactive: [1] 0.055 | crizotinib -0.019 | [2] 0.088 | [3] -0.092 | duvelisib 0.059 | gandotinib 0.005 | tozasertib -0.009 | [4] -0.038 | doramapimod -0.05 | ispinesib -0.009 | bafetinib -0.026 | [5] -0.039 | nilotinib -0.015 | [6] -0.052 | dasatinib -0.063 | [7] 0.008 | [8] 0.023 | [9] 0.021 | tipifarnib -0.024 | mubritinib 0.015

LRBA (UniProt P50851)
inactive: [1] 0.018 | crizotinib -0.054 | [2] 0.037 | [3] -0.005 | duvelisib 0.012 | gandotinib -0.094 | tozasertib -0.006 | [4] 0.011 | doramapimod 0.012 | ispinesib -0.078 | bafetinib -0.047 | [5] 0.053 | nilotinib -0.067 | [6] -0.022 | dasatinib -0.061 | [7] 0.014 | [8] 0.047 | [9] 0.002 | tipifarnib -0.06 | mubritinib 0.024

KEL (UniProt P23276)
inactive: [1] 0.002 | crizotinib 0.084 | [2] -0.048 | [3] -0.07 | duvelisib 0.015 | gandotinib -0.341 | tozasertib -0.01 | [4] 0.019 | doramapimod 0.028 | ispinesib 0.047 | bafetinib -0.027 | [5] -0.002 | nilotinib 0.017 | [6] -0.032 | dasatinib -0.019 | [7] 0.004 | [8] 0.083 | [9] 0.003 | tipifarnib 0.031
active: mubritinib -0.591

KDELR2 (UniProt P33947)
inactive: [1] 0.056 | crizotinib 0.035 | [2] 0.205 | [3] -0.096 | duvelisib 0.099 | gandotinib -0.107 | tozasertib -0.027 | [4] -0.007 | doramapimod 0.016 | ispinesib 0.016 | bafetinib -0.088 | [5] 0.072 | nilotinib -0.069 | [6] 0.035 | dasatinib 0.097 | [7] -0.082 | [8] 0.194 | [9] 0.264 | tipifarnib 0.125 | mubritinib -0.049

INPP1 (UniProt P49441)
UniProt P49441, sequence (P49441 whole entry, looked up): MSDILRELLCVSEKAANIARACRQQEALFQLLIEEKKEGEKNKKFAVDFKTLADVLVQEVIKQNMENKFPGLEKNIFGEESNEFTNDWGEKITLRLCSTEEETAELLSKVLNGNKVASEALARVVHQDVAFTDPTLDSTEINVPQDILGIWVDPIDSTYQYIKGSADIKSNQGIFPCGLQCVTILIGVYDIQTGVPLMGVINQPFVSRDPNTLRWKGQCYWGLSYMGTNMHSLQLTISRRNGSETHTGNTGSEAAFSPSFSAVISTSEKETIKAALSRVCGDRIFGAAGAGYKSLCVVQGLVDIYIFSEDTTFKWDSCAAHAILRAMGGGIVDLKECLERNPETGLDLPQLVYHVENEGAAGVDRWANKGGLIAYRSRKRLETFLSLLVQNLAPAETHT
inactive: [1] 0.041 | crizotinib -0.016 | [2] -0.012 | [3] -0.028 | duvelisib 0.011 | gandotinib -0.084 | tozasertib 0.018 | [4] -0.043 | doramapimod -0.018 | ispinesib 0.052 | bafetinib 0.003 | [5] 0.094 | nilotinib -0.001 | [6] 0.067 | dasatinib 0.027 | [7] 0.053 | [8] 0.037 | [9] 0.027 | tipifarnib -0.135 | mubritinib 0.15

IPO9 (UniProt Q96P70)
inactive: [1] -0.04 | crizotinib -0.031 | [2] 0.051 | [3] -0.042 | duvelisib 0.007 | gandotinib -0.146 | tozasertib 0.143 | [4] 0.041 | doramapimod 0.008 | ispinesib 0.062 | bafetinib 0.019 | [5] 0.031 | nilotinib -0.016 | [6] -0.06 | dasatinib 0.04 | [7] 0.011 | [8] -0.069 | [9] -0.06 | tipifarnib -0.084 | mubritinib -0.005
